Source: PubChem BioAssay AID485317 (Broad Institute, 2010)
In all, about 290,000 compounds went through this assay and about 11,000 (3.8%) were called active. The full list was thinned out, with actives kept by preference. Unmarked numbers belong to inactive results.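 Rule for the calls: active = mean replicate inhibition above about 79%, with every replicate also reaching it (limit read from the data); inconclusive = only one of the two criteria met; inactive = mean below limit and not every replicate reaching it.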

These molecules were tested against FAD-linked sulfhydryl oxidase ALR (Homo sapiens) (UniProt P55789) (assay: inhibitors of human ALR sulfhydryl oxidase, primary screen, biochemical, H2O2 detection, HRP-luminol luminescence, single point (AID 485317)). Conditions: purified ALR, DTT oxidation, hits give high values, concentration not given here.
Chain of FAD-linked sulfhydryl oxidase ALR (Homo sapiens) (P55789 whole entry, looked up): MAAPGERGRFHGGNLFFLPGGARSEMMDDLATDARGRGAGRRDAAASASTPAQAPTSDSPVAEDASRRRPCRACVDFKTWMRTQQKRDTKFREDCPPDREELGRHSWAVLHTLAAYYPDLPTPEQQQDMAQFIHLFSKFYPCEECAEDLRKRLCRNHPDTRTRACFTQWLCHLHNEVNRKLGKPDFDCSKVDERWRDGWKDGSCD
In the case of O=S(=O)(NCCS(=O)(=O)N1CCN(c2ccccc2)CC1)c1ccc(F)cc1, the inhibition is reported as -11.7%. For CCCCn1c(N)c(N(CC(C)C)C(=O)C2CSC3(C)CCC(=O)N23)c(=O)[nH]c1=O (centres undefined), the inhibition was -0.99%. Work on CC(=O)c1ccc2c(c1)c1ccccc1n2CC(C)C yielded an inhibition of -8.57%. COc1cccc(C2SCC(=O)N2c2cccc(C)c2)c1OC (centres undefined) was tested, and the inhibition was -42.2%. In the case of O=C(C1CCC1)N1CCN(S(=O)(=O)c2ccc([N+](=O)[O-])cc2)CC1, the inhibition is reported as -24.2%. CCOc1ccc2[nH]c(C(=O)N/N=C/c3cccc(OC)c3OC)cc2c1 was tested, and the inhibition was -44.7%. For COc1ccc(C2=Nn3c(nnc3-c3ccccc3OC)SC2)cc1OC1CCCC1, the inhibition was 0.67%. CC1(C)O[C@@H]2[C@H](O1)[C@@H](COS(=O)(=O)O)O[C@H]2n1cnc2c(=O)[nH]cnc21 gave an inhibition of -3.87%. Cc1cccc(C(=O)NNC(=O)c2cccc([N+](=O)[O-])c2)c1 gave an inhibition of 2.77%. With O=C(O)c1ccccc1NC(=O)c1ccccc1-c1ccccc1C(=O)O the inhibition was -5.64%. Molecule Cc1ccc(CNC(=O)c2cccc3c2C(=O)c2ccc(N4CCC(C)CC4)cc2S3(=O)=O)cc1 has an inhibition of 3.52%. Molecule O=C1NC(Cc2ccc(O)cc2)c2nc3ccc(Cl)cc3c(=O)n2-c2ccccc21 (centres undefined) has an inhibition of 1.75%. Cc1ccc(NC(=O)C2CC2)cc1S(=O)(=O)N1CCOCC1 showed an inhibition of -0.606%. For CC(=O)Nc1ccc(C(=O)CSc2nc3ccc(C)cc3[nH]2)cc1, the inhibition was 97.9% (active). Cc1ccc2nc(-c3cccc(Br)c3)cc(C(=O)Nn3cnnc3)c2c1 was tested, and the inhibition was 1.88%. For CCn1c(CN2C(=O)CSc3ccccc32)n[nH]c1=S, the inhibition was 91.7% (active). Work on Nc1ccc(-c2nnc(-c3ccccc3)o2)cc1 yielded an inhibition of 36.1%. With CCCCN(C(=O)C1CCC1)c1c(N)n(Cc2ccccc2)c(=O)[nH]c1=O the inhibition was 7.79%. Molecule COCCCNC(=O)CC1C[C@H](C(=O)N2CCCCC2)[C@@]2(CCc3ccccc3)c3[nH]c4ccccc4c3CCN2C1=O (some centres undefined) has an inhibition of -3.65%. Cc1cc(OCC(=O)N(C)c2c(N)n(Cc3ccccc3)c(=O)[nH]c2=O)c(C(C)C)cc1Cl gave an inhibition of -4.09%. CCN(CC(=O)Nc1ccccc1C(F)(F)F)C(=O)CSCc1c(C)noc1C was tested, and the inhibition was 6.19%. For C/C(CC(=O)Nc1ccc(N(C)C)cc1)=N\NC(=O)c1ccccc1F, the inhibition was 87.2% (active). O=C(O)c1ccccc1C(=O)Nc1nc(-c2ccccc2)cs1 gave an inhibition of -5.73%. Molecule Cc1ccc(NC(=O)CCNC(=O)c2ccc([N+](=O)[O-])cc2)cc1S(=O)(=O)N1CCOCC1 has an inhibition of -6.28%. In the case of Cc1ccccc1N1CC(C(=O)Nc2ccc(S(=O)(=O)N3CCCC3)cc2)CC1=O (centres undefined), the inhibition is reported as -9.58%. For Cc1cc(NC(=O)COC(=O)COc2ccc(Cl)cc2C)c([N+](=O)[O-])cc1C, the inhibition was 89.5% (active). For Cc1ccc(C(=O)NNC(=O)CSc2nnc3ccccn23)cc1, the inhibition was -4.37%. Work on Cc1cc(-c2cccs2)nc(-n2cccc2)n1 yielded an inhibition of 23.5%. For COc1ccc(OCC(=O)NNC(=O)C2CCC2)cc1, the inhibition was -2.8%. For COC(=O)C(CC(=O)Nc1cc(C)ccc1C)Nc1ccccc1OC (centres undefined), the inhibition was 98.4% (active). With c1ccc(Nc2nc(N3CCOCC3)c3ccccc3n2)cc1 the inhibition was 48.8%. For O=C(/C=C/c1ccc(F)cc1)NC(=S)NNC(=O)c1cccnc1, the inhibition was 91.2% (active). With Cc1cc(=O)oc2cc(OCCC[n+]3ccccc3)ccc12 the inhibition was -10.6%. Nc1cccnc1Sc1ccccc1 was tested, and the inhibition was -14.3%. For O=C(N/N=C/c1ccc2c(c1)OCO2)c1ccc(Cn2cc([N+](=O)[O-])cn2)o1, the inhibition was 29.3%. Cc1ccc(N2NC(=O)/C(=C/C=C/c3ccco3)C2=O)cc1C was tested, and the inhibition was 97.4% (active). In the case of O=C(NCc1ccc2c(c1)OCO2)c1cc([N+](=O)[O-])ccc1N1CCOCC1, the inhibition is reported as -3.3%. Cc1cccc(C)c1Nc1nnc(SCC(=O)NCCCN2CCCC2=O)s1 gave an inhibition of 3.02%. C[C@H](CO)N1C[C@H](C)[C@H](CN(C)C(=O)Nc2ccc(C(F)(F)F)cc2)Oc2c(NC(=O)c3ccncc3)cccc2C1=O was tested, and the inhibition was -1.8%. For COc1ccc(Cc2nnc(SCC(=O)Nc3ccc(C)c(Cl)c3)[nH]c2=O)cc1, the inhibition was -4.08%. In the case of COc1ccc(N=Cc2c(O)[nH]c3ccccc23)cc1OC, the inhibition is reported as 99.3% (active). CC(NC(=O)COC(=O)Cn1cc(C(F)(F)F)ccc1=O)c1ccccc1 (centres undefined) was tested, and the inhibition was -3.5%. CCOC(=O)N1CCN(C(=O)CSc2nc(=O)n3cccc(C)c3n2)CC1 gave an inhibition of 1.32%. Cc1onc(-c2ccccc2)c1C(=O)NNC(=S)NC(=O)c1ccc(F)cc1 was tested, and the inhibition was 93.4% (active). With COc1ccc(CNC2CCCCC2)cc1 the inhibition was -5.38%. CCOC(=O)N1CCN(Cc2nc3c(c(=O)n(C)c(=O)n3C)n2Cc2ccccc2)CC1 gave an inhibition of -3.2%. Work on C[C@H]1CN([C@@H](C)CO)C(=O)Cc2cc(NS(C)(=O)=O)ccc2O[C@@H]1CN(C)CC1CC1 yielded an inhibition of 0.795%. Molecule COCCn1c(C)cc(C(=O)COC(=O)CNC(=O)c2ccco2)c1C has an inhibition of 0.463%. Nc1c(N(CCCO)C(=O)C2CCCC2)c(=O)[nH]c(=O)n1Cc1ccccc1 was tested, and the inhibition was 2.17%. CC1CC(C)(C)NC(=S)N1CCC(=O)N1CCN(Cc2ccccc2)CC1 (centres undefined) showed an inhibition of -28.3%. For CCCCOc1ccc(CSC(=N)N)cc1[N+](=O)[O-], the inhibition was 99.9% (active). CC(NC(=O)Nc1ccccc1)C(c1cccs1)N1CCN(c2ccccc2)CC1 (centres undefined) showed an inhibition of 1.95%. Cc1ccc(S(=O)(=O)N2CCN(C)CC2)cc1 showed an inhibition of -6.86%. In the case of O=C1COc2ccc(C(=O)COC(=O)CCOc3ccccc3)cc2N1, the inhibition is reported as -1.49%. With COc1ccc(-c2c(C#Cc3ccccc3)c3ccccc3n2C)cc1 the inhibition was -4.24%. Molecule CCCOc1ccc(Cn2ccnc2)cc1[N+](=O)[O-] has an inhibition of -2.35%. With Cc1ccccc1C(=O)Nc1ccc(N2CCCCCC2)cc1 the inhibition was 68.7%. With O=C(CSc1nc(O)c(Cc2ccccc2)c(=O)[nH]1)Nc1nc2c(s1)CCCC2 the inhibition was 99.1% (active). Work on CCN(CC)S(=O)(=O)c1ccc(N2CCCC2)c(NC(=O)c2ccc([N+](=O)[O-])o2)c1 yielded an inhibition of -36.7%. With CN1CCN(S(=O)(=O)c2ccc(Nc3ccc(F)cc3)nc2)CC1 the inhibition was -2.65%. Molecule Cc1ccc(N=C2SCCCN2C(=O)c2cccc(N3C(=O)CCC3=O)c2)cc1Cl has an inhibition of -9.4%. Work on CCOC(=O)c1c(C)[nH]c(C(=O)OCC(=O)c2ccc(OC)cc2OC)c1C yielded an inhibition of -8.98%. In the case of O=c1c2c(nc3n1CCCCC3)sc1c(O)cccc12, the inhibition is reported as 94.5% (active). Fc1ccccc1-c1cc2cc3c(cc2cn1)OCO3 was tested, and the inhibition was 0.64%. With O=S(=O)(Nc1ccc2cn[nH]c2c1)c1ccccc1 the inhibition was -80.8%. For CCCCN1C(=O)/C(=C2/Sc3ccc(Cl)cc3N2CC)SC1=S, the inhibition was -23.2%. CC(Sc1ccccc1F)C(=O)Nc1cccc(S(=O)(=O)N2CCOCC2)c1 (centres undefined) was tested, and the inhibition was -3.71%. CN(C)c1ccc(/C=N/N(Cc2ccccc2)c2ccccc2)cc1 was tested, and the inhibition was -4.17%. In the case of CC(=O)Nc1ccc(NS(=O)(=O)c2ccc3c(c2)NC(=O)CC(=O)N3)cc1, the inhibition is reported as -6.71%. O=C(CSc1nc(-c2ccccc2)cs1)Nc1cccc([N+](=O)[O-])c1 was tested, and the inhibition was 98% (active). Molecule O=C(C[C@@H]1C/C=C\CCC(=O)OC[C@@H]2CCCN2C1=O)NCCO has an inhibition of 2.95%. CC1CCCCN1C(=S)NCc1ccccc1 (centres undefined) showed an inhibition of -1.5%. Cc1csc(NC(=O)CSc2nc(=O)cc(N)n2-c2ccc(F)cc2)n1 was tested, and the inhibition was 91.6% (active). With O=C(CSc1nnc(-c2ccncc2)o1)Nc1cccc(Cl)c1 the inhibition was 6.76%. COc1ccc(-c2cc(=O)c3c(O)cc(O[C@@H]4O[C@H](CO[C@@H]5O[C@@H](C)[C@H](O)[C@@H](O)[C@H]5O)[C@@H](O)[C@H](O)[C@H]4O)cc3o2)cc1O gave an inhibition of 2.46%. CCN1C(=O)c2cccc3c(S(=O)(=O)Nc4ccccc4O)ccc1c23 gave an inhibition of -28.9%. For Cc1ccc(-c2ccnc3[nH]n(-c4ccccc4)c(=O)c23)cc1, the inhibition was 1.8%. Cc1cc(NC(=O)CCS(=O)(=O)c2ccc(F)cc2)no1 showed an inhibition of -5.46%. In the case of Cc1c(NC(=O)CSc2nnc(-c3cccnc3)n2N)c(=O)n(-c2ccccc2)n1C, the inhibition is reported as 1.09%. O=C(C1CCCN(S(=O)(=O)c2ccccc2)C1)N1CCN(c2ccc(F)cc2)CC1 (centres undefined) gave an inhibition of 19.8%. With NS(=O)(=O)c1ccc(NC(=S)NNC(=O)c2cccs2)cc1 the inhibition was 96.9% (active). Work on Cc1occc1C(=O)N/N=C/c1ccc(-c2cccc([N+](=O)[O-])c2)o1 yielded an inhibition of -4.94%. COc1cc(OC)cc(C(=O)N[C@H](C(=O)NNC(=O)c2ccc(Br)cc2)C(C)C)c1 showed an inhibition of -9.81%. Work on Cc1ccc2c(c1)C1CN(C)CCC1N2S(=O)(=O)c1cccc(F)c1 (centres undefined) yielded an inhibition of 22.1%. In the case of Nn1c(SCC(=O)Nc2ccc3c(c2)CCC3)nnc1C1CC1, the inhibition is reported as 98.6% (active). With Cc1ccc(CC(=O)Nc2ccc(S(=O)(=O)N3CCOCC3)cc2)cc1C the inhibition was -2.53%. With CCOc1ccc(CCNC(=O)COC(=O)C2CCN(c3ccc(C(F)(F)F)cn3)CC2)cc1OCC the inhibition was 0.148%. For CCc1ccc(C(=O)NC(=S)Nc2ccccc2N2CCOCC2)cc1, the inhibition was -1.76%. Clc1ccc(-c2csc(-c3ccncc3)n2)cc1 was tested, and the inhibition was -4.48%.
